Screens deposited in PubChem BioAssay by Broad Institute.
U2OS ROS induce = inducers of reactive oxygen species in cancer cells; AID 624156; 2% of 46,000 active; U2OS ROS induction, H2DCF-DA fluorescence; ROS induction (% of piperlongumine), % at 10 µM; in the data active means ROS induction above about 79%, passing the limit was not always enough;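 further: 0% = DMSO vehicle median and 100% = reference compound median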
The depositor's hits bear a star. The sample as a whole holds a higher share of hits than the screen did.

SMILES	U2OS ROS induce
COc1ccc(S(=O)(=O)Nc2ccc3c(c2)C(=O)N([C@H](C)CO)C[C@H](C)[C@H](CN(C)S(=O)(=O)c2ccc(Cl)cc2)OCCCC[C@@H](C)O3)cc1	91*
Cc1ccc(NC(=O)CSc2nc3c(c(=O)n2CCc2ccccc2)SCC3)cc1Cl	19
CC(=O)N1CCC(N(C(=O)Nc2ccccc2)C2CCCC2)CC1	71
COC(=O)CCCCCCC(=O)N/N=C/c1ccc(F)cc1	16
CCC1Sc2ccccc2NC1=O (stereo unspecified)	-21
CCS(=O)CCSc1nc(-c2ccc(Br)cc2)cc(-c2ccccc2)c1C#N (stereo unspecified)	166*
CC(C(=O)O)n1cnc2scc(-c3ccc(Cl)cc3)c2c1=O (stereo unspecified)	-12
CC1(C)CC(=O)c2sc3nc(-c4ccc(Cl)cc4)cn3c2C1	0
CC(C)C1NC(=O)N(c2ccccc2)C1=O (stereo unspecified)	-10
C[C@H](CO)N1C[C@H](C)[C@H](CN(C)C(=O)Nc2ccc3c(c2)OCO3)Oc2c(NC(=O)Nc3ccc(C(F)(F)F)cc3)cccc2C1=O	23
C[C@H]1CN([C@@H](C)CO)C(=O)Cc2cc(NC(=O)Cc3cn(C)c4ccccc34)ccc2O[C@@H]1CN(C)S(=O)(=O)c1ccc(F)cc1	89*
Cc1ccc(S(=O)(=O)N(C)C[C@@H]2Oc3ccc(NS(=O)(=O)c4ccccc4)cc3CC(=O)N([C@H](C)CO)C[C@@H]2C)cc1	130*
C=C(C)C(=O)OCCc1ccc(O)c(-n2nc3ccccc3n2)c1	50
COc1ccc(C#Cc2cnc3c(c2)C(=O)N([C@H](C)CO)C[C@H](C)[C@H](CN(C)C(=O)Nc2c(C)noc2C)O3)cc1OC	24
COc1ccc(-c2oc3ncn(CCO)c(=N)c3c2-c2ccc(OC)cc2)cc1	0
COc1ccc(S(=O)(=O)Nc2ccc3c(c2)C(=O)N([C@H](C)CO)C[C@H](C)[C@@H](CN(C)S(=O)(=O)c2ccc(OC)cc2)OCCCC[C@@H](C)O3)cc1	29
CCOc1cc(C(=O)Nc2cc(Cl)ccc2OC)cc(OCC)c1OCC	9
O=C1O[C@@H](c2ccccc2)[C@@H](c2ccccc2)N2[C@@H](c3ccc(OCCO)cc3)[C@]3(C(=O)Nc4ccc(C#CC5=CCCCC5)cc43)[C@@H](C(=O)O)[C@H]12	159*
O=C(Cc1ccccc1)Sc1nc2ccccc2[nH]1	-7
NC(=S)c1ccc(C(F)(F)F)cc1Cl	-14
COc1ccc(OCCn2c(=O)oc3ccccc32)cc1	-6
COc1ccc(CC(=O)NCC2COc3ccccc3O2)cc1OC (stereo unspecified)	-3
CCS(=O)CCSc1nc(-c2ccc(C)cc2)cc(-c2ccccc2)c1C#N (stereo unspecified)	-8
CCCCN1Cc2c(n(CC(=O)c3ccc(OC)cc3)c3cc(-c4ccccc4)nn3c2=O)C1=O	170*
CCOC(=O)CSc1nc(N)c2c3c(sc2n1)COC(C)(C)C3	18
SMILES	U2OS ROS induce
CC(=O)OCC(=O)[C@@]1(O)[C@H](C)C[C@H]2[C@@H]3CCC4=CC(=O)C=C[C@]4(C)[C@@]3(F)[C@@H](O)C[C@@]21C	9
COc1ccc(-c2cc(C)nc(SCC(=O)c3cccc([N+](=O)[O-])c3)n2)cc1	92*
CCc1nc(NCC(C)C)c(C#N)c2c1CCCC2	0
O=C(N/N=C/c1ccc(F)cc1)c1ccccn1	-4
Cc1noc(C)c1-c1nc(CS(=O)(=O)Cc2ccc(Cl)cc2)no1	-8
CCn1c(=O)cc(N2CCN(c3ccccc3)CC2)[nH]c1=O	20
Cc1ccc(-n2c(SCC(=O)C(C)(C)C)nc3ccccc3c2=O)cc1	1
CC1Cc2cc(S(=O)(=O)NN3CCOCC3)ccc2N1C(=O)C1CC1 (stereo unspecified)	-1
CCC(C(=O)NCc1ccccn1)c1ccccc1 (stereo unspecified)	-9
Cc1cc(C)n2nc(SC(C)C(=O)NC3CCCCCCC3)nc2n1 (stereo unspecified)	-8
COc1ccc(S(=O)(=O)N(C)C[C@H]2OCCCC[C@@H](C)Oc3ccc(NS(=O)(=O)c4c(C)noc4C)cc3C(=O)N([C@H](C)CO)C[C@@H]2C)cc1	12
O=C1O[C@@H](c2ccccc2)[C@@H](c2ccccc2)N2[C@@H](c3ccc(O)cc3)[C@]3(C(=O)Nc4ccccc43)[C@@H](C(=O)NC[C@H](O)c3ccccc3)[C@H]12	5
O=C(c1ccccc1Cl)N1CCN(c2ccc([N+](=O)[O-])c(NCc3cccnc3)c2)CC1	79*
CCCOc1ccc(/C=C/C(=O)Nc2ccc(S(=O)(=O)Nc3ncccn3)cc2)cc1	17
Cc1ccc(S(=O)(=O)Nc2ccc3c(c2)C(=O)N([C@H](C)CO)C[C@H](C)[C@@H](CN(C)S(=O)(=O)c2c(C)noc2C)OCCCC[C@@H](C)O3)cc1	12
COC(=O)c1cc(NC(=O)c2cccc(Cl)c2)cc(C(=O)OC)c1	-7
COc1ccc(-n2ncc3c(NCCc4ccccc4)ncnc32)cc1	21
C=CCNC(=O)[C@@H]1[C@H]2C(=O)O[C@H](c3ccccc3)[C@H](c3ccccc3)N2[C@H](c2ccccc2OCCO)[C@@]12C(=O)Nc1ccc(C#Cc3ccc(OC)cc3)cc12	25
CC1CCN(C(=O)c2ccc3c(c2)C(=O)N(CCC2=CCCCC2)C3=O)CC1	34
COc1ccc2oc(=Nc3ccc(C(=O)O)cc3)c(C(=O)NCc3ccccc3)cc2c1	-9
C[C@H](CO)N1C[C@H](C)[C@H](CN(C)C(=O)Nc2ccc(F)cc2)Oc2ncc(C#Cc3ccc(C(F)(F)F)cc3)cc2C1=O	49
C[C@H]1CN([C@@H](C)CO)C(=O)Cc2cc(NC(=O)Cn3cnnn3)ccc2O[C@H]1CN(C)C(=O)Nc1ccc(C(F)(F)F)cc1	13
C[C@@H]1CN([C@H](C)CO)C(=O)Cc2cc(NC(=O)C3CC3)ccc2O[C@H]1CN(C)Cc1ccc(Oc2ccccc2)cc1	20
C[C@H]1CN([C@@H](C)CO)C(=O)c2cccc(NC(=O)Nc3ccc4c(c3)OCO4)c2O[C@@H]1CN(C)Cc1ccc(C(F)(F)F)cc1	70
O=C(N/N=C/c1c(F)c(F)c(F)c(F)c1F)c1ccccn1	117*
CCC(Sc1nc(Nc2ccc(F)cc2)c2ccccc2n1)C(=O)Nc1ccc2c(c1)OCO2 (stereo unspecified)	118*
CN(/N=C/c1ccccc1)C1=NS(=O)(=O)c2ccccc21	96*
O=C(CCn1nc(-c2ccccc2)ccc1=O)NCCc1ccccc1	-5
C=CCNC(=O)[C@H]1[C@@H]2C(=O)O[C@@H](c3ccccc3)[C@@H](c3ccccc3)N2[C@@H](c2ccc(OCCO)cc2)[C@]12C(=O)Nc1ccc(C#CCC(C(=O)OC)C(=O)OC)cc12	157*
O=C(c1ccc(Cl)cc1)N1CCN(c2ccc([N+](=O)[O-])c(NCc3ccccn3)c2)CC1	5
